Laboratory results taken from paper PMC4552634, “A New Set of Chemical Starting Points with Plasmodium falciparum Transmission-Blocking Potential for Antimalarial Drug Discovery” (PLoS ONE, 2015).
Among all 13,000 compounds or so, about 3,200 (25%) showed an effect of 50% or more. The list shows a part of the results.

Each compound was assayed on P. falciparum stage V gametocytes. Conditions: 48 h, 5 µM; inhibitor.
Design: BacTiter-Glo ATP luminescence viability of purified stage V gametocytes in 384-well plates, per cent inhibition versus DMSO

Structure (SMILES) | % Inhibition
COc1ccc(Nc2nccc(N3CCC(NC(=O)Nc4cccc(OC)c4)C3)n2)cc1 (stereo not drawn) [TCMDC-133616] | -47.96%
O=C(Nc1ccc2nc(-c3ccccc3)[nH]c2c1)c1cc(-c2ccc3c(c2)OCCO3)n[nH]1 [TCMDC-134398] | 9.818%
CC(C)(C)CCN1CCC(NC(=O)c2ccc(-c3cccc(C(F)(F)F)c3)s2)CC1 [TCMDC-134322] | -68.21%
N=C(/N=C(/NCCCCCCN/C(=N\C(=N)Nc1ccc(Cl)cc1)N1CCOCC1)N1CCOCC1)Nc1ccc(Cl)cc1 [TCMDC-131813] | 108.7%
COc1nc2c(CCN3CC[C@@H](NCc4cc(C#N)c5c(c4)CCO5)[C@@H](O)C3)ccnc2cc1F [TCMDC-135964] | 90.2%
Oc1cccc(-c2cnc3ccc(NCc4ccc(F)cc4)nn23)c1 [TCMDC-136676] | 39.41%
O=c1cc(NCCCNCc2cc(C(F)(F)F)ccc2Cl)[nH]c2ccccc12 [TCMDC-139422] | 4.715%
CC(CCCCC(=O)Nc1ccc(C(F)(F)F)cc1)NCC(O)c1cccc(Cl)c1 (stereo not drawn) [TCMDC-131538] | 28.83%
N#CN1CC[C@@H](NS(=O)(=O)Cc2ccc(Cl)c(Cl)c2)C1 [TCMDC-133787] | 27.55%
CS(=O)(=O)c1ccc2c(c1)CCN(CCC1CCC(NC(=O)c3cc4cccc(Br)c4[nH]3)CC1)CC2 (stereo not drawn) [TCMDC-141425] | -26.4%
COc1cc(-c2cc(-c3ccc(S(C)(=O)=O)cc3)cnc2N)ccc1O [TCMDC-133343] | 105.4%
O=C(Nc1cc(C(F)(F)F)cc(C(F)(F)F)c1)N1CCC(CCN2CCC(c3c[nH]c4ccccc34)CC2)CC1 [TCMDC-140189] | 108.5%
Cc1noc(C)c1-c1cccc(CNCc2cccc(-c3ccc(-c4nc5ccccc5[nH]4)s3)c2)c1.O=C(O)C(F)(F)F [TCMDC-133048] | 14.32%
COc1cc(Cc2cnc(N)nc2N)cc(OCCCC(=O)O)c1OC [TCMDC-137359] | 3.526%
CCC(CC)(CCC#N)CN(C[C@@H](O)[C@H](Cc1ccccc1)NC(=O)OC(C)(C)C)S(=O)(=O)c1ccc(OC)cc1 [TCMDC-138270] | 4.425%
CCCOc1cccc(C(=O)N[C@@H](Cc2ccccc2)[C@H](O)CNCc2ccccc2OC)c1 [TCMDC-136706] | 81.52%
COc1cccc(-c2ccc(C(=O)NC3CCN(Cc4ccc(C(C)(C)C)cc4)CC3)s2)c1 [TCMDC-134353] | -20.06%
O=C(Nc1ccccc1-c1nc2ccccc2s1)C(Cl)(Cl)Cl [TCMDC-123676] | 7.005%
CCC(C)c1ccc(NC(=O)Nc2ccnc3ccccc23)cc1 (stereo not drawn) [TCMDC-139723] | 3.75%
Cc1[nH]c2ccccc2c1CC1CCN(CC2CCN(C(=O)/C=C/c3ccc(Cl)c(Cl)c3)CC2)CC1 [TCMDC-140128] | -40.98%
CCCCCCCN1CC[C@@H](CCCc2ccnc3ccc(OCCC4CCNCC4)cc23)[C@@H](CC)C1 [TCMDC-139819] | 116.4%
CCOC(=O)CCCOc1c(OC)cc(Cc2cnc(N)nc2N)cc1OC [TCMDC-137899] | -8.343%

Structure (SMILES) | % Inhibition
Cc1ccc(C2(CN3CCC(NC(=O)c4[nH]ncc4Cl)CC3)CCCCC2)cc1 [TCMDC-124838] | 29.65%
CC(C)N(C(=O)CSc1nc2cc(Cl)ccc2c(=O)n1Cc1ccccc1)C(C)C [TCMDC-123612] | 6.529%
CNC(=O)c1cc(S(=O)(=O)Nc2ccc(OC)cc2)cs1 [TCMDC-124815] | 61.29%
Oc1ccc(Nc2nc(NCc3ccccc3)c3ccccc3n2)cc1 [TCMDC-125641] | -47.6%
COc1ccc(-c2cccc(NC(=O)c3ccc(Cl)cc3)c2)cc1CNC(C)C [TCMDC-132603] | 87.48%
CC(CN1CCN(C)CC1)C(=O)Nc1ccc(-c2csc(-c3nc4ccccc4[nH]3)c2)cc1 (stereo not drawn) [TCMDC-132391] | 31.65%
CCCCN(CCCC)CCCN(CCCN(CCCC)CCCC)c1cc(C)nc(Nc2ccc(Cl)cc2)n1 [TCMDC-137487] | 97.2%
Cn1c(CN2CCC(N3CCc4cc(NC(=O)c5ccco5)ccc43)C2)cc2ccccc21 (stereo not drawn) [TCMDC-135073] | 32.96%
N#Cc1ccc(N2CCN(Cc3cccc(-c4cccc(-c5nc6cc(F)ccc6[nH]5)c4)c3)CC2)nc1.O=C(O)C(F)(F)F [TCMDC-133109] | -21.69%
O=c1cc(NCCC(CNCc2ccoc2)NCc2cc(Br)cc(Br)c2)[nH]c2ccccc12 (stereo not drawn) [TCMDC-140343] | 58.98%
N#Cc1ccc(-c2ccc3nc(N4CCCN(C5CCC5)CC4)ccc3c2)cc1 [TCMDC-136368] | 18.23%
CCOc1ccc(NC(C)=O)c(O)c1 [TCMDC-125851] | 13.93%
Nc1nc(N)c2c(Oc3cccc4ccccc34)cccc2n1 [TCMDC-137739] | -7.537%
CCc1nc(N)nc(N)c1-c1cccc(Cl)c1 [TCMDC-137371] | -15%
Cl.Nc1nc(Nc2ccc(Cl)cc2)nc2ccccc12 [TCMDC-124354] | 6.388%
CN(C)CCCc1cc2c(cc1Cl)CCN2C(=O)Nc1ccc(-c2ccncc2)c2ccccc12 [TCMDC-139215] | -22.47%
COc1ccc(-c2cccc(NC(=O)c3cccc(C#N)c3)c2)cc1CN1CCN(C)CC1 [TCMDC-132624] | 71.95%
O=C(NCCCCN1CCC(c2ccc3c(c2O)CCCC3)CC1)c1ccc(NC(=O)c2ccc(Cl)cc2)cc1 [TCMDC-138645] | 88.57%
CCc1ccc(-n2c(=O)c3cccnc3n2CC(=O)NC2CCCC2)cc1 [TCMDC-125158] | -2.653%
CC(CN1CCN(C)CC1)C(=O)Nc1ccc(-c2cccc(-c3nc4ccc(F)cc4[nH]3)c2)cc1 (stereo not drawn) [TCMDC-137143] | 97.96%
COc1ccc2nccc(NC(=O)N3CCC(NCc4cc5c(F)ccc(F)c5[nH]4)CC3)c2n1 [TCMDC-140784] | -20.31%
CN(C)CCN(C)Cc1ccc(-c2cccc(-c3nc4ccccc4[nH]3)c2)cc1 [TCMDC-132567] | 5.675%

Structure (SMILES) | % Inhibition
Cc1ccc(Cn2ncc(N3CCNCC3)c(Cl)c2=O)cc1NC(=O)Nc1ccc(-c2ccccc2)cc1 [TCMDC-141921] | 40.54%
COc1ccc(Nc2nccc(N3CCC(NC(=O)c4cc5ccccc5s4)C3)n2)cc1 (stereo not drawn) [TCMDC-133614] | -3.392%
COc1ccc2nccc([C@@H](O)CN3CCC(NCc4cc5oc(=O)[nH]c5cc4Cl)CC3)c2c1 [TCMDC-141121] | -3.584%
CCc1cc2c(cc1OCCN(C)C)N(C(=O)Nc1ccc(-c3ccncc3)c(Cl)c1)CC2 [TCMDC-139214] | 8.963%
O=c1[nH]ccc2nc(N[C@@H]3CCNC3)nc(Nc3cc(Cl)cc(Cl)c3)c12 [TCMDC-135052] | 102.4%
O=C(C1CCCCC1)N1CCOC(CCN2CCC(c3ccccc3)CC2)(c2ccc(Cl)c(Cl)c2)C1 (stereo not drawn) [TCMDC-135329] | -33.1%
Cc1cc(N(C)C)nc(Nc2ccc(NC(=O)c3ccccc3Cl)cc2)n1 [TCMDC-124722] | -1.9%
COc1ccc(Nc2ccnc3cc(Cl)ccc23)cc1OC [TCMDC-124814] | -70.18%
CCCCCCn1c(Sc2ccc(C#N)c([N+](=O)[O-])c2)nnc1-c1cccc(Cl)c1 [TCMDC-135594] | 24.59%
Nc1nccc2ccc(-c3cccc(OCc4ccccc4)c3)cc12 [TCMDC-133430] | 24.46%
Cc1ccc2c(Cl)c(C(=O)N3CC(C)OC(C)C3)sc2c1 (stereo not drawn) [TCMDC-125624] | 35.35%
CC1(C)NC(N)=NC(=N)N1OCCSCCON1C(=N)N=C(N)NC1(C)C [TCMDC-131648] | 6.143%
Cc1sc(NC(=O)Cc2cccc(C(F)(F)F)c2)nc1-c1cccc(Cl)c1 [TCMDC-125144] | 54.43%
Cc1cccc2[nH]c(C3CCN(CC4CCN(C(=O)/C=C/c5ccc(Cl)c(Cl)c5)CC4)CC3)nc12 [TCMDC-140146] | -0.3523%
CCCCCCN1CCC(NCc2ccc(OCCN3CCCC3)cc2)CC1 [TCMDC-141663] | 42.97%
CN(C)c1c(CNCCCCCCNCc2ccc3ccccc3c2N(C)C)ccc2ccccc12 [TCMDC-137834] | 115.6%
CC12CCC(C(=O)N(CC(O)Cn3c4ccc(Cl)cc4c4cc(Cl)ccc43)C1=O)C2(C)C (stereo not drawn) [TCMDC-125719] | 82.98%
COc1ccc(CC2(c3ccc(F)cc3)N=C(N)N(CCCc3ccc(F)c(F)c3)C2=O)cc1 (stereo not drawn) [TCMDC-136542] | -2.474%
CC(C)CCNC(=N)Nc1ccc(OCCCCCOc2ccc(NC(=N)NCCC(C)C)cc2)cc1 [TCMDC-137614] | 113.6%
COc1ccc2nccc([C@@H](O)CN3CCC(NCc4ccc5c(c4)oc(=S)n5C)CC3)c2c1 [TCMDC-141186] | 1.23%
CCCc1cc(NCc2ccncc2)nc(Nc2ccc(F)cc2)n1 [TCMDC-134012] | 34.89%
O=C(Nc1ccc(C(=O)Nc2cccc(C3=NCCN3)c2)cc1)Nc1ccc(C2=NCCN2)cc1 [TCMDC-137196] | -21.25%
